HIV RNase H inh-1 = inhibitors of HIV-1 reverse transcriptase RNase H | P04585 | RT-RNase H RNA/DNA duplex cleavage, fluorescence | inhibition, % at 10 µM | 1.9% of 65,000 active | AID 565; in the data active means inhibition above about 50%
HIV RNase H inh-2 = confirmation of HIV-1 reverse transcriptase RNase H inhibitors | 39% of 1,000 active | AID 651 | Recombinant RT RNase H, fluorescent RNA/DNA duplex cleavage | shares compounds with HIV RNase H inh-1 | inhibition, % at 10 µM; in the data active means inhibition above about 48%; inconclusive means no clear call, values can overlap the other calls
A number is an active result; . = inactive; ? = inconclusive. Many of the other results were omitted from the sample, so hits are more common in it than they were.

SMILES	HIV RNase H inh-1	others
O=C(Nc1ccncc1)c1c(O)c2ccccc2n(Cc2ccccc2)c1=O	.
COc1ccc2nc(NC(=O)CCc3nc(-c4ccccc4F)no3)sc2c1	.
O=C(Nc1ccon1)c1cccc(C(F)(F)F)c1	.
O=C(C1CC1)N1CCN=C1SCc1ccccc1Cl	.
CCCCn1c(=O)c(C(=O)NCc2ccncc2)c(O)c2ccccc21	.
Cc1nn(-c2ccccc2)c(Cl)c1C(=O)Nc1nnc(C2CCCC2)s1	.
COC(=O)c1ccc(Cn2cnc3c(sc4nc(N5CCOCC5)c5c(c43)CCCC5)c2=O)o1	64	HIV RNase H inh-2=?
O=C(Nc1nc2cc3c(cc2s1)OCO3)C1=COCCO1	.
CC1(C)Cc2[nH]c(=S)c(C#N)cc2CO1	69.6	HIV RNase H inh-2=65.1
Cc1cc(/C=N/n2cnnc2)c(C)n1-c1cccc(Cl)c1	.
NC1CCCCC1N=Cc1c(O)n(Cc2ccc(F)cc2)c(=O)[nH]c1=O (configuration not stated)	.
Cc1ccc(NC(=O)CCNS(=O)(=O)c2cccc3nonc23)cc1	.
COC(=O)c1c(NC(=O)CN2CCC(C)CC2)c2c(C)cccc2n1C	.
S=C(c1ccc(-c2cc(Cl)ccc2Cl)o1)N1CCOCC1	.
COc1cc(C)c(Br)cc1S(=O)(=O)N1CCCC1	.
Nn1c(SC/C=C/c2ccccc2)nnc1-c1ccccn1	.
O=C(CN(C(=O)c1ccc2c(c1)OCCO2)c1ccccc1)NCC1CCCO1 (configuration not stated)	.
CCCn1c(SCC(=O)NC(C)(C)C)nnc1C(C)C	.
CC1=C(SCCC#N)S/C(=C2\SC(C)=C(SCCC#N)S2)S1	72	HIV RNase H inh-2=65
Cn1c(Cl)cnc1C(O)c1ccccc1 (configuration not stated)	.
COc1ccc(C2=NO[C@@H]3C(=O)N(c4cccc(C)c4C)C(=O)[C@H]23)cc1OC	.
CCC(C)Sc1nc2c(c(=O)[nH]c(=O)n2C)n1Cc1ccc(Cl)cc1 (configuration not stated)	.
COc1ccccc1CNc1nc2nc(C)cc(=O)n2[nH]1	.
CC(=O)Nc1nc2n(n1)C(c1ccccc1)C=C(c1ccccc1)N2 (configuration not stated)	.
O=C(Nc1ccccc1C(=O)N1CCCCC1)C1CCCCC1	.
SMILES	HIV RNase H inh-1	others
COc1ccc(CCNC(=O)c2c(O)c3cccc4c3n(c2=O)CC4)cc1	83.5	HIV RNase H inh-2=67.2
O=c1c2cc(Cl)ccc2[nH]c(=S)n1Cc1ccco1	.
O=C(CSc1nnnn1-c1ccc2c(c1)OCCO2)OC1CCCCC1	87.3	HIV RNase H inh-2=.
C=CCSc1nc2c(c(=O)[nH]c(=O)n2C)n1C(C)C	76	HIV RNase H inh-2=59
O=S1(=O)C=C(Sc2nnc(-c3ccccc3)o2)c2ccccc21	65	HIV RNase H inh-2=.
CC1CCN(C(=O)CSc2ccc3nnc(-c4ccc(F)cc4)n3n2)CC1	.
COc1ccccc1-c1nc2s/c(=C\c3cccs3)c(=O)n2n1	.
CC(C)(C)NC(=O)c1ccc2c(c1)N(CC(=O)N1CCN(c3ccccc3F)CC1)C(=O)C(C)(C)O2	.
O=C(N1CCN=C1SCc1cccnc1)C12CC3CC(CC(C3)C1)C2	.
CCOc1cccc(C(=O)Nc2ccccc2N2CCN(C(=O)C(C)C)CC2)c1	.
COC(=O)c1oc2ccc(Cl)cc2c1NC(C)=O	.
Cc1ccc(N(CC(=O)Nc2cccc(C)c2)S(=O)(=O)c2cccc3nonc23)cc1	67	HIV RNase H inh-2=.
c1c2c(cc3sc(N4CCCCC4)nc13)OCO2	.
c1ccc(N2CCN(c3nc4cc5c(cc4s3)OCO5)CC2)cc1	76	HIV RNase H inh-2=76
Cc1cc(/C=N/n2cnnc2)c(C)n1-c1ccc(Cl)cc1Cl	.
CCOc1cccc2cc(-c3nnc(-c4ccccc4)o3)c(=O)oc12	.
COC(=O)c1cc(OC)c(OC)cc1NC(=O)CSc1nnnn1Cc1ccccc1	.
CCOc1cc2[nH]c(=O)n(CC3CCC(C(=O)NCCCOC)CC3)c(=O)c2cc1OCC (configuration not stated)	.
COc1ccccc1NC(=O)c1ccc(-c2ccccc2F)o1	.
Cc1ccc(SCc2cn3c(C)csc3n2)cc1	.
O=C(CSC1=NCCS1)N1CCOCC1	.
CC(=O)CC1(O)C(=O)N(CN2CCN(c3ccccc3)CC2)c2ccccc21 (configuration not stated)	.
COc1ccc(N2C(=O)C3CCCN3C2c2cccc(C)c2)cc1Cl (configuration not stated)	.
COC(=O)c1c(NC(=O)c2ccco2)sc(C)c1C	.
COc1cccc(C2NC(=O)NC(C)=C2C(=O)Nc2cccc(C)c2C)c1 (configuration not stated)	.
CC(=O)NCCc1ccc(S(=O)(=O)Nc2cccnc2)cc1	.
O=C(CN1CCN(S(=O)(=O)c2cc(Cl)ccc2Cl)CC1)Nc1ccc2c(c1)OCCO2	.

Source: PubChem BioAssay (University of Pittsburgh Molecular Library Screening Center)
